Screening data: PubChem, National Center for Advancing Translational Sciences (NCATS)
Rows were chosen to be rich in hits. Some 19% of all compounds tested hit in one or more screens of this group.
MCF10A rerep – induces DNA re-replication in MCF 10a normal breast cells; MCF 10A DNA re-replication, Hoechst nuclear intensity, 48 h; Potency, µM (series often up to 46.1 µM), for inactives: at the highest dose activity, positive = re-replication, most hits filed as activators; actives 2.9% (n = 350,000); AID 624296; further: potency means the concentration at half of the fitted maximal effect; % of control where 0% means no effect; nearly all actives have a fitted effect of over 50% in size
DT40 TDP1 no CPT – qHTS for Inhibitors of human tyrosyl-DNA phosphodiesterase 1 (TDP1): qHTS in cells in absence of CPT; DT40 Tdp1-/- hTDP1 cells, no CPT, ATP luminescence, 48 h; Potency, µM (top dose mostly 46.2 µM), for inactives: top-dose activity change, negative = growth inhibition, actives largely listed as inhibitors; actives 15% (n = 420,000); AID 686978, 2013; further: potency means the concentration at half of the fitted maximal effect; on the % scale 0 is the no-effect control and ±100 the full control effect; nearly all actives have a fitted effect of over 55% in size
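No-CPT arm: Tdp1-/-;hTDP1 DT40 cells (400/well) plus compounds, incubated ≥48 hr at 37 °C. Readout CellTiter-Glo luminescence.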
DT40 TDP1 CPT – DT40-hTDP1 cell growth loss with CPT. chicken DT40 Tdp1-/-;hTDP1 cells + 20 nM CPT, ATP luminescence, 48 h. Potency, µM (doses to about 46.2 µM), for inactives: at the top dose activity change, negative = growth inhibition, usual class: inhibitors. actives 12% (n = 420,000); further: potency means the concentration at half of the fitted maximal effect; on the % scale 0 is the no-effect control and ±100 the full control effect; nearly all actives have a fitted effect of over 55% in size
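Cell growth measured by CellTiter-Glo luminescence after a minimum 48 h, 37 C compound exposure with 20 nM CPT in Tdp1-knockout DT40 cells stably expressing hTDP1, seeded 400/well; qHTS titration format.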
IL1B secr inh – inhibitors of inflammasome signaling (IL-1 beta secretion); THP-1 LPS/ATP IL-1B secretion, AlphaLISA, 16 h; hits give low values; activity change, % at 57.5 µM; actives 4.7% (n = 360,000); AID 743279; in the data active means activity change below about -50%; inconclusive means mostly about -30% to -49%; further: on the % scale 0 is the no-effect control and ±100 the full control effect
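Secreted IL-1B measured by AlphaLISA bead assay after 16 h compound exposure of THP-1 cells; compounds (final up to 57.5 uM) added 1 h before LPS (250 ng/mL) and ATP (1.25 mM) stimulation; lower signal means less secretion.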
Chronic BCR inh – blocks chronic active B-cell receptor signaling. actives 0.05% (n = 340,000). Potency, µM (top dose mostly 46.1 µM), for inactives: top-dose activity change, negative = inhibition, usual class: inhibitors. ABC-DLBCL IkBa-CBG/CBR reporter, luminescence ratio, 4 h. AID 493014; active means well fitted inhibition curve with a large enough effect in the signal ratio, with a control signal flat, not every such curve was filed as active; inconclusive means small, poorly fitted or top-dose-only effect, or effect the other way, or a change in a side signal; the % refers to the signal ratio;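 further: potency means the concentration at half of the fitted maximal effect; plate controls were basal doxycycline-induced cells for no effect and cells given 10 µM MG132 for full effect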
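Compounds up to 46 uM were incubated four hours with TMD8 cells whose green CBG68 luciferase is fused to IkappaBalpha; red CBR luminescence normalised the signal, and concentration-effect curves were fitted to fusion, red and ratio data.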
SW480 rerep – DNA re-replication induction in SW480 cells | SW480 DNA re-replication, Hoechst DNA content imaging, 48 h | Potency, µM (series often up to 46.1 µM), for inactives: top-dose re-replication activation, usual class: activators | actives 1.8% (n = 340,000) | AID 624297; further: potency means the concentration at half of the fitted maximal effect; % of control where 0% means no effect; nearly all actives have a fitted effect of over 55% in size
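Compounds, transferred as 23 nL by pin tool, were incubated with cells for 48 hr; DNA content per nucleus was then quantified by Hoechst staining and fluorescence plate imaging.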
An asterisk follows results filed as active; i = inactive; ? = inconclusive; . = no result given; [ ] = another dose, or the depositor's remark. Unless noted, the call rests on the fitted dose curve; in most records, active means well fitted curve in the direction sought with a large enough effect; inconclusive means small, poorly fitted or top-dose-only effect, or another doubt; inactive means no such curve, though single readings can be large; an effect the other way counts as inactive or inconclusive.

SMILES	MCF10A rerep	DT40 TDP1 no CPT	DT40 TDP1 CPT	IL1B secr inh	Chronic BCR inh	SW480 rerep
CC(C)C(=O)N1CCCC1(C)C(=O)Nc1ccc(-n2cccc2)cc1 (centres undefined)	.	-6%	4%	-23	.	.
Cc1nccn1CCOc1ccc(Cl)cc1	?	-3%	23%	-9	0%	1%
CC1CCN(C(=O)Cn2c3ccccc3c3nc4n(c(=O)c32)CCS4)CC1	-7%	?	-19%	-6	-1%	3%
COc1cc(-c2cc3n(C)c(C)c(CCC(=O)NC4CCC(C)CC4)c(=O)n3n2)cc(OC)c1OC (centres undefined)	.	13µM*	15µM*	.	.	.
CC[C@]12C(=O)N(C)C[C@H]([C@@H]3C(=O)N(Cc4ccccc4)C(=O)[C@@H]31)N2C(=O)c1ccc(Br)cc1	-3%	1%	9%	11	.	-1%
Cc1cnc(-n2ncc(C(=O)N(C)CCc3ccccn3)c2-c2cccs2)nc1-c1ccc(F)cc1	.	12µM*	-14%[9.04 µM]	.	.	.
C[C@@H]1C(c2ccccc2)=NN(c2ccccc2)[C@H]1C(=O)N1CCOC1=O	9%	?	?	-19	-3%	?
O=C(/C=C\N1CCOCC1)c1ccc(Br)cc1	5.8µM*	4%	8%	-8	0%	2%
Cc1ccoc1C(=O)NCCNc1ccc(Cl)cc1[N+](=O)[O-]	0%	-30%	-23%	-59*	3%	-6%
COc1ccc(NS(=O)(=O)c2ccc(C(=O)N3CCN(Cc4ccccc4)CC3)cc2)cc1	-3%	?	12µM*	-3	-3%	-4%
O=C(c1ccc2ncsc2c1)N1CCN(c2ccc(O)cc2)CC1	28%	21µM*	?	1	2%	0%[9.22 µM]
O=C1NC(Cc2ccccc2)c2nc3ccccc3c(=O)n2-c2cc(Cl)ccc21 (centres undefined)	.	.	.	.	10%	.
O=C(CCCCCn1c(=S)[nH]c2cc3c(cc2c1=O)OCO3)N1CCN(c2ccccc2)CC1	?	-11%	?	25	-1%	-11%
CC1CCCC12NC(=O)NC2=O (centres undefined)	-1%	6%	-24%	5	.	-2%
COc1ccccc1CNC(=O)C1CCN(C2=NS(=O)(=O)C(c3ccc(C)c(C)c3)=C2C)CC1	.	18µM*	16µM*	.	-5%	.
CCc1ccc(NC(=O)[C@H](Cc2c[nH]c3ccccc23)NC(=O)[C@@H]2Cc3ccccc3CN2)cc1	18µM*	?	18µM*	-3	?	16µM*
O=C(Cc1cccc(NC(=O)C2CCN(C(=O)CCc3ccccc3)CC2)c1)Nc1cccc(C(=O)N2CCCCC2)c1	?	18µM*	?	11	.	?
Cc1ccc(CN(C(=O)c2csnn2)C(C(=O)NC2CCCC2)c2ccccn2)cc1 (centres undefined)	0%	-19%	1%	0	0%	-34%
CCOc1ccc(NC(=O)c2nc(S(=O)(=O)Cc3ccccc3C)ncc2Cl)cc1	.	0.71µM*	1µM*	.	.	.
CCN1CCN(C(=O)Cn2cnc3sc(C)c(S(=O)(=O)N4CCN(c5ncccn5)CC4)c3c2=O)CC1	-8%	1%	3%	3	-6%	-2%
COc1ccc(NC(=O)CN(C)C2=NS(=O)(=O)c3ccccc32)cc1Cl	0%	-5%	-18%	-6	3%	5%
CNS(=O)(=O)c1cn(CC(=O)N2CCN(c3ccc(C)cc3C)CC2)cc1S(=O)(=O)NC	.	-29%	-14%	.	.	.
COc1ccc(-c2ccc(CN3C(C)C(=O)N(Cc4cn(CCC5OCCCO5)nn4)CCS3(=O)=O)cc2)cc1 (centres undefined)	.	18µM*	16µM*	14	.	.
CCC(=O)OCC(=O)C1(OC(=O)CC)[C@H](C)C[C@H]2[C@H]3[C@H]([C@@H](O)C[C@@]21C)[C@@]1(C)C=CC(=O)C=C1C[C@H]3Cl (some centres undefined)	1%	-21%	-14%	-51*	?	?
